Test results as given in PubChem BioAssay (Tox21).
Inconclusive results are not listed. Calls of active or inactive are those of the source. The call rests on the fitted dose curve.

Tests used:
[1] = molecular target: Acetylcholinesterase (Homo sapiens) (UniProt P22303); assay: Acetylcholinesterase (AChE) small molecule antagonists: colormetric cell-based qHTS assay (AID 1347395); further: nearly all actives have a fitted effect of over 30% in size
Summary of the method: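 AChE inhibition read colorimetrically via DTNB–thiocholine in SH-SY5Y cells. Compound 30 min, substrate 90 min, both 37 C.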

[2] = molecular target: Acetylcholinesterase (Homo sapiens) (UniProt P22303); assay: Acetylcholinesterase (AChE) small molecule antagonists: enzyme-based qHTS assay (AID 1347397); conditions: Potency: AChE enzyme activity inhibition; outcome: AChE enzyme activity inhibition; further: nearly all actives have a fitted effect of over 55% in size
Summary of the method: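 Tox21 library chemicals are tested in qHTS format against recombinant human AChE. The enzyme, dispensed at 50 mU/mL, sits with compound for 30 min at room temperature. A DTNB–acetylthiocholine cocktail follows, and colour is read after 10 min.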

[3] = molecular target: Acetylcholinesterase (Homo sapiens) (UniProt P22303); assay: Acetylcholinesterase (AChE) small molecule antagonists: fluorescence cell-based qHTS assay (AID 1347398); conditions: Potency: AChE activity; outcome: AChE activity; further: nearly all actives have a fitted effect of over 50% in size; further: potency means the concentration at half of the fitted maximal effect
Summary of the method: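 Cellular AChE inhibition: SH-SY5Y cells treated with test chemical for 30 min at 37 C, then acetylthiocholine hydrolysis followed over 40 min at room temperature via thiocholine-reactive Thiolite Green fluorescence (490/520 nm).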

[4] = molecular target: Acetylcholinesterase (Homo sapiens) (UniProt P22303); assay: Acetylcholinesterase (AChE) small molecule antagonists: enzyme-based qHTS assay with human liver microsomes (AID 1347399); conditions: Potency: qHTS inhibition; outcome: qHTS inhibition; further: nearly all actives have a fitted effect of over 60% in size
Summary of the method: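 Recombinant human AChE (50 mU/mL in the enzyme mix) and human liver microsomes (0.25 mg/mL final) were preincubated with compound and NADPH (0.25 mg/mL final) for 30 min at 37 C. Acetylthiocholine/DTNB was then added; thiocholine was read colorimetrically after 10 min at room temperature.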
On the % scale 0 is the no-effect control and ±100 the full control effect.

Chain of Acetylcholinesterase (Homo sapiens) (P22303 whole entry, looked up): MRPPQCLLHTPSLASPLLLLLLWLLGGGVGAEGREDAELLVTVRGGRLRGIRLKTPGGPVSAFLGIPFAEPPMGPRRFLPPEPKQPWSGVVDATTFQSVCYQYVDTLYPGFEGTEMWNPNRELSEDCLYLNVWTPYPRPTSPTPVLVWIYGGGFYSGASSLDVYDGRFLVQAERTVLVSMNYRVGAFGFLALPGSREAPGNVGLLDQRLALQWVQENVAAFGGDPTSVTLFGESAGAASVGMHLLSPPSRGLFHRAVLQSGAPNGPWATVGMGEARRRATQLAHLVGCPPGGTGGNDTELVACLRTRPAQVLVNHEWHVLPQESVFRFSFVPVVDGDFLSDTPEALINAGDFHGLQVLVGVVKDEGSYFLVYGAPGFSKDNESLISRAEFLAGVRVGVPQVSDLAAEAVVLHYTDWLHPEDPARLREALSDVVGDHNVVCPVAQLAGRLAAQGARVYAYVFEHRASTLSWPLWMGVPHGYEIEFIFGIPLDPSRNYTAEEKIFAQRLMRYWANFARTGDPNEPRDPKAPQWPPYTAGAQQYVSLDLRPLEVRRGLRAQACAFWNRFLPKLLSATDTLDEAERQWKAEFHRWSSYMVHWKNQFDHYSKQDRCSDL

Cc1ccc(C(=O)O)o1
inactive: Potency [1] | Potency [2] | Potency [3] | Potency [4]

CCCCCCC(C)OC(=O)COc1nc(F)c(Cl)c(N)c1Cl (stereo unspecified)
inactive: Potency [1] | Potency [2] | Potency [3] | Potency [4]

Nc1ccc(S(=O)(=O)Nc2nccs2)cc1
inactive: Potency [1] | Potency [2] | Potency [3] | Potency [4]

CCOC(=O)C1=C[C@]2(CC)CCCN3CCc4c(n1c1ccccc41)[C@@H]32
inactive: Potency [1] | Potency [2] | Potency [3] | Potency [4]

Cc1ccc(S(=O)(=O)NC(=O)NC2CCCCCCC2)cc1
inactive: Potency [1] | Potency [2] | Potency [3] | Potency [4]

O=C(O)CN(CCOCCOCCN(CC(=O)O)CC(=O)O)CC(=O)O
inactive: activity, negative = inhibition [1] -1.41% [at 0.435 µM] | activity change, negative = inhibition [2] -0.554% [at 0.435 µM] | activity change, negative = inhibition [3] 2.07% [at 0.439 µM] | activity change, negative = inhibition [4] -0.252% [at 0.435 µM]

CC(C)Cc1ccc(C(C)C(=O)O)cc1 (stereo unspecified)
inactive: Potency [1] | Potency [2] | Potency [3] | Potency [4]

CCCCCCCCS
inactive: Potency [1] | Potency [2] | Potency [3] | Potency [4]

O=C1c2ccccc2C(=O)C1c1ccc(Br)cc1
inactive: Potency [1] | Potency [2] | Potency [3] | Potency [4]

Clc1ccc2cc3ccccc3cc2c1
inactive: Potency [1] | Potency [2] | Potency [3] | Potency [4]

CC(N)=O
inactive: Potency [1] | Potency [2] | Potency [3] | Potency [4]

C=C(C)C1CCC(C)CC1O (stereo unspecified)
inactive: Potency [1] | Potency [2] | Potency [3] | Potency [4]

Cc1cc(CC(=O)O)n(C)c1C(=O)c1ccc(Cl)cc1
inactive: Potency [1] | Potency [2] | Potency [3] | Potency [4]

Oc1ccc(Oc2ccccc2)cc1
inactive: Potency [1] | Potency [2] | Potency [3] | Potency [4]

NC(=O)OCC(COC(N)=O)c1ccccc1
inactive: Potency [1] | Potency [2] | Potency [3] | Potency [4]

CC(C[N+](C)(C)C)OC(N)=O (stereo unspecified)
inactive: Potency [1] | Potency [2] | Potency [3] | Potency [4]

CCOC(=O)[C@H](CCc1ccccc1)N[C@@H](C)C(=O)N1Cc2ccccc2C[C@H]1C(=O)O
inactive: Potency [1] | Potency [2] | Potency [3] | Potency [4]

CCCCCCOCCO
inactive: Potency [1] | Potency [2] | Potency [3] | Potency [4]

CCOC(=O)CC(=O)OCC
inactive: Potency [1] | Potency [2] | Potency [3] | Potency [4]

CC(C)C(=O)Nc1cccc(C(F)(F)F)c1
inactive: Potency [1] | Potency [2] | Potency [3] | Potency [4]

Nc1nnnn1-c1ccccc1
inactive: Potency [1] | Potency [2] | Potency [3] | Potency [4]

CC(C)(C)c1cccc(O)c1
inactive: Potency [1] | Potency [2] | Potency [3] | Potency [4]

C[C@@H]1C[C@H]2[C@@H]3CCC4=CC(=O)C=C[C@]4(C)[C@@]3(F)[C@@H](O)C[C@]2(C)[C@H]1C(=O)CO
inactive: Potency [1] | Potency [2] | Potency [3] | Potency [4]

CN(C)c1ccc(Cc2ccc(N(C)C)cc2)cc1
inactive: Potency [1] | Potency [2] | Potency [3] | Potency [4]

C=CCc1ccc(OC)c(OC)c1
inactive: Potency [1] | Potency [2] | Potency [3] | Potency [4]

O=C1C=CC(=O)N1c1ccccc1
active: Potency [3] 35.6 µM
inactive: Potency [1] | Potency [2] | Potency [4]

C1CN(CCOCCN2CCOCC2)CCO1
inactive: Potency [1] | Potency [2] | Potency [3] | Potency [4]

O=C(O)C[C@H](NC(=O)OCc1ccccc1)C(=O)O
inactive: Potency [1] | Potency [2] | Potency [3] | Potency [4]

Nc1ccn([C@@H]2O[C@H](CO)[C@@H](O)C2O)c(=O)n1 (stereo partly specified)
inactive: Potency [1] | Potency [2] | Potency [3] | Potency [4]

O=[N+]([O-])c1cccc(C(F)(F)F)c1
inactive: Potency [1] | Potency [2] | Potency [3] | Potency [4]

C[C@]12C=CC(=O)C=C1CC[C@@H]1[C@@H]2C(=O)C[C@@]2(C)[C@H]1CC[C@]2(O)C(=O)CO
inactive: Potency [1] | Potency [2] | Potency [3] | Potency [4]

CCCCCCCCCCCCCCCO
inactive: Potency [1] | Potency [2] | Potency [3] | Potency [4]

C=CCOC(=O)CCCCCC
inactive: Potency [1] | Potency [2] | Potency [3] | Potency [4]

Cc1cccc(C)c1NC(=O)c1ccc(N)cc1
inactive: Potency [1] | Potency [2] | Potency [3] | Potency [4]

CC1CCC(C(C)(C)S)C(=O)C1 (stereo unspecified)
inactive: Potency [1] | Potency [2] | Potency [3] | Potency [4]

C[N+](C)(C)CC[N+]1(C)Cc2c(Cl)c(Cl)c(Cl)c(Cl)c2C1
inactive: Potency [1] | Potency [2] | Potency [3] | Potency [4]

COc1cc(S(N)(=O)=O)cc(C(=O)O)c1OC
inactive: Potency [1] | Potency [2] | Potency [3] | Potency [4]

CCCc1cc(C(N)=S)ccn1
inactive: Potency [1] | Potency [2] | Potency [3] | Potency [4]

CC(COCCO)OCCO (stereo unspecified)
inactive: Potency [1] | Potency [2] | Potency [3] | Potency [4]

CCCN(CCC)C(=O)C(CCC(=O)OCCCN1CCN(CCOC(=O)Cc2c(C)n(C(=O)c3ccc(Cl)cc3)c3ccc(OC)cc23)CC1)NC(=O)c1ccccc1 (stereo unspecified)
inactive: Potency [1] | Potency [2] | Potency [3] | Potency [4]

O=C(O)c1ccccc1C(=O)OCc1ccccc1
inactive: Potency [1] | Potency [2] | Potency [3] | Potency [4]

OCCOCCOCCO
inactive: Potency [1] | Potency [2] | Potency [3] | Potency [4]

C=C[Si](OC(C)=O)(OC(C)=O)OC(C)=O
inactive: Potency [1] | Potency [2] | Potency [3] | Potency [4]

CC1COC(=O)O1 (stereo unspecified)
inactive: Potency [1] | Potency [2] | Potency [3] | Potency [4]

Cc1ccccc1Br
inactive: Potency [1] | Potency [2] | Potency [3] | Potency [4]

O=C(O[C@@H]1Cc2c(O)cc(O)cc2O[C@@H]1c1cc(O)c(O)c(O)c1)c1cc(O)c(O)c(O)c1
inactive: Potency [1] | Potency [2] | Potency [3] | Potency [4]

OC[C@]1(O)OC[C@@H](O)[C@H](O)[C@@H]1O
inactive: Potency [1] | Potency [2] | Potency [3] | Potency [4]

CN(C)Cc1ccccc1O
inactive: Potency [1] | Potency [2] | Potency [3] | Potency [4]

CCC(C)N (stereo unspecified)
inactive: Potency [1] | Potency [2] | Potency [3] | Potency [4]

Cc1ccccc1N=C(N)Nc1ccccc1C
inactive: Potency [1] | Potency [2] | Potency [3] | Potency [4]

Cc1ccc2cccnc2c1
inactive: Potency [1] | Potency [2] | Potency [3] | Potency [4]

C=CCOC(=O)C(=C)C
inactive: Potency [1] | Potency [2] | Potency [3] | Potency [4]

CCCCN(C)C
inactive: Potency [1] | Potency [2] | Potency [3] | Potency [4]

CNS(=O)(=O)Cc1ccc2[nH]cc(CCN(C)C)c2c1
inactive: Potency [1] | Potency [2] | Potency [3] | Potency [4]

O=C(O)c1ccc(C(=O)O)c(C(=O)O)c1
inactive: Potency [1] | Potency [2] | Potency [3] | Potency [4]

Cc1cc(Cc2cc(C)cc(C(C)(C)C)c2O)c(O)c(C(C)(C)C)c1
inactive: Potency [1] | Potency [2] | Potency [3] | Potency [4]

C=CC(=O)CC
inactive: Potency [1] | Potency [2] | Potency [3] | Potency [4]

Cc1ccc(C(=O)Oc2ccc(C(O)CNC(C)(C)C)cc2OC(=O)c2ccc(C)cc2)cc1 (stereo unspecified)
inactive: Potency [1] | Potency [2] | Potency [3] | Potency [4]

O=C1OC(O)C(C(Cl)Cl)=C1Cl (stereo unspecified)
inactive: Potency [1] | Potency [2] | Potency [3] | Potency [4]

Cc1cccc(OCC(O)CNC(C)(C)C)c1C (stereo unspecified)
inactive: Potency [1] | Potency [2] | Potency [3] | Potency [4]

CCOC(=O)[C@H](C)O
inactive: Potency [1] | Potency [2] | Potency [3] | Potency [4]

CCCCCCCCOC(C)=O
inactive: Potency [1] | Potency [2] | Potency [3] | Potency [4]

O=C(CCN1CCN(CCO)CC1)N1c2ccccc2Sc2ccc(C(F)(F)F)cc21
inactive: Potency [1] | Potency [2] | Potency [3] | Potency [4]

CC(C)(C)CC(C)(C)c1ccccc1O
inactive: Potency [1] | Potency [2] | Potency [3] | Potency [4]

O=C1OC(=O)c2ccc3c4c(ccc1c24)C(=O)OC3=O
inactive: Potency [1] | Potency [2] | Potency [3] | Potency [4]

O=C(Nc1ccc(Cl)c(Cl)c1)C1CC1
inactive: Potency [1] | Potency [2] | Potency [3] | Potency [4]

NNc1nnc(NN)c2ccccc12
inactive: Potency [1] | Potency [2] | Potency [3] | Potency [4]

CC1CCCNC1 (stereo unspecified)
inactive: Potency [1] | Potency [2] | Potency [3] | Potency [4]

CC(C)(C)CC(C)(C)c1ccc(O)c(-n2nc3ccccc3n2)c1
inactive: Potency [1] | Potency [2] | Potency [3] | Potency [4]

CCOC(=O)c1ccccc1C
inactive: Potency [1] | Potency [2] | Potency [3] | Potency [4]

O=C(O)Cc1csc(-c2ccc(Cl)cc2)n1
inactive: Potency [1] | Potency [2] | Potency [3] | Potency [4]

CCCOc1ccc2nc(NC(=O)OC)[nH]c2c1
inactive: Potency [1] | Potency [2] | Potency [3] | Potency [4]

COc1cc(C(=O)N2CCCCCCC2)cc(OC)c1OC
inactive: Potency [1] | Potency [2] | Potency [3] | Potency [4]

CC(=O)C(=O)O
inactive: Potency [1] | Potency [2] | Potency [3] | Potency [4]

CC(C)c1ccc2cc(C(C)C)ccc2c1
inactive: Potency [1] | Potency [2] | Potency [3] | Potency [4]

CCC(C)n1ncn(-c2ccc(N3CCN(c4ccc(OC[C@H]5CO[C@](Cn6cncn6)(c6ccc(Cl)cc6Cl)O5)cc4)CC3)cc2)c1=O (stereo partly specified)
inactive: Potency [1] | Potency [2] | Potency [3] | Potency [4]

O[C@@H]1CO[C@H]2[C@@H]1OC[C@@H]2O
inactive: Potency [1] | Potency [2] | Potency [3] | Potency [4]

O=C(O)c1cccc(C[C@@H]2COc3ccc(OCc4nc5cc(F)ccc5s4)cc3[C@@H]2O)c1
inactive: Potency [1] | Potency [2] | Potency [3] | Potency [4]

COc1cc(C(=O)NS(=O)(=O)c2ccccc2C)ccc1Cc1cn(C)c2ccc(NC(=O)OC3CCCC3)cc12
inactive: Potency [1] | Potency [2] | Potency [3] | Potency [4]
